# From paper PMC7862700, “An all-to-all approach to the identification of sequence-specific readers for epigenetic DNA modifications on cytosine”
# Columns and labels:
# Assay in all cases: DAPPL (digital affinity profiling via proximity ligation, sequencing); 10 mM Tris-HCl pH 7.5, 50 mM NaCl, 1 mM DTT, 4% glycerol, room temperature, 30 min; GST-TFs on glutathione beads, 16-mer random dsDNA library, 0.1% formaldehyde crosslink after washing; high values mean tight binding
# FLI1 = target: T1, FLI1 (Homo sapiens, UniProt Q01543 1-452); conditions: protein: recombinant; tags: N-terminal GST; dsDNA, one strand shown
# T1 sequence: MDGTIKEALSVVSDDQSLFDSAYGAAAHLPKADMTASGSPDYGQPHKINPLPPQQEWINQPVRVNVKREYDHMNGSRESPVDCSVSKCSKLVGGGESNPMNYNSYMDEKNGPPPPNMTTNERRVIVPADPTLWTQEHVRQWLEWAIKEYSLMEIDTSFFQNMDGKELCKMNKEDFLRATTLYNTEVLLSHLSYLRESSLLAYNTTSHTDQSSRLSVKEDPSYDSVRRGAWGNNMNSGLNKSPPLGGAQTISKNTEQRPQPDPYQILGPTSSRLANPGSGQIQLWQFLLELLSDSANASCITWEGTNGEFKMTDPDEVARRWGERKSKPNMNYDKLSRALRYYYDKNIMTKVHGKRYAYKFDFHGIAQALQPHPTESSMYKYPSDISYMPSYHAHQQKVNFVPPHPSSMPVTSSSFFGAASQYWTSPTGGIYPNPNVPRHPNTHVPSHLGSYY
# How it was run: (§1)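 GST fusions of human transcription factors were expressed in yeast and captured with glutathione beads. Once given DNA barcodes and pooled alongside a tag-only sample, they were incubated for 30 min at room temperature with 200 nmole of a random double-stranded 16-mer DNA library in Tris/NaCl/DTT/glycerol buffer, then washed, crosslinked (0.1% formaldehyde), proximity-ligated, PCR-amplified and sequenced on an Illumina NextSeq500. The binding signal of each hexamer is its read frequency for a factor divided by its frequency for the tag-only sample.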
# ELK1 = target: T2, ELK1 (Homo sapiens, UniProt P19419 1-428); conditions: protein: recombinant; tags: N-terminal GST; dsDNA, one strand shown
# T2 sequence: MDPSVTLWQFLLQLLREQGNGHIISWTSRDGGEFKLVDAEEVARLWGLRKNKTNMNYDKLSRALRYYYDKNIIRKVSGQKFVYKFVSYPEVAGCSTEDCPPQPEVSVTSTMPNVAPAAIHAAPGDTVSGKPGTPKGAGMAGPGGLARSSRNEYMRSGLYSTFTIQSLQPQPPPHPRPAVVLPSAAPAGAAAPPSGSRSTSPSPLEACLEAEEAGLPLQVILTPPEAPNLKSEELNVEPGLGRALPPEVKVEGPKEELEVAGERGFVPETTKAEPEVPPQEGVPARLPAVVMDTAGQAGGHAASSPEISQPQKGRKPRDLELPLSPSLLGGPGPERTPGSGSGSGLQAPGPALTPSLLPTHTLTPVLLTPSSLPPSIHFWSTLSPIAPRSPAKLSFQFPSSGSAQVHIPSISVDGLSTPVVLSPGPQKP
# How it was run: as §1
# GABPA = target: T3, GABPA (Homo sapiens, UniProt Q06546 1-454); conditions: protein: recombinant; tags: N-terminal GST; dsDNA, one strand shown
# T3 sequence: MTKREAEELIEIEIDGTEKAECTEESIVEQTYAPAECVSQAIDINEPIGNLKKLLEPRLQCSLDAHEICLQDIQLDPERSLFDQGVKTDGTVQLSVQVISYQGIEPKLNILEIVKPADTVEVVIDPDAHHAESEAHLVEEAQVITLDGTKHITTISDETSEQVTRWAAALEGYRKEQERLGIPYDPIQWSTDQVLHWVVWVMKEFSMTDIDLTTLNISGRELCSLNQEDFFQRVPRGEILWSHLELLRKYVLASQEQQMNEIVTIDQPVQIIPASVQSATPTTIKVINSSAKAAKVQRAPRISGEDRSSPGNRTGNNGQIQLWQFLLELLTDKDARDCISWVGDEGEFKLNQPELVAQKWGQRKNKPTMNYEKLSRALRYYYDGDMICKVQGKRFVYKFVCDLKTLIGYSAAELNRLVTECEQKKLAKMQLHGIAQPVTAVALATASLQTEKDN
# How it was run: as §1
# ERG = target: T4, ERG (Homo sapiens, UniProt P11308 1-479); conditions: protein: recombinant; tags: N-terminal GST; dsDNA, one strand shown
# T4 sequence: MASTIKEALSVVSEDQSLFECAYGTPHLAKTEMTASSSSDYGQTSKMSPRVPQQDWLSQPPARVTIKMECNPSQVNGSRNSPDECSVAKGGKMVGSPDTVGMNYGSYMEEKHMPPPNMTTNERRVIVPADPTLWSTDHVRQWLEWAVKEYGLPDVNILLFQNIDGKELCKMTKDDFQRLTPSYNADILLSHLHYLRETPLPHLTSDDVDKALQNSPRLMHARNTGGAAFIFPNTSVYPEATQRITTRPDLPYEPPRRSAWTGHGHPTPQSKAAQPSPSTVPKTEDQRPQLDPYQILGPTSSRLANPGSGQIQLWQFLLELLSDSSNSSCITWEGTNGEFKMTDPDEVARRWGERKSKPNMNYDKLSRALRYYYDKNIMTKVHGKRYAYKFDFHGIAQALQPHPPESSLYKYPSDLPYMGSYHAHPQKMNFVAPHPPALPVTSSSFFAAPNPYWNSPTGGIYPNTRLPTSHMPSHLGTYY
# How it was run: as §1
# ELF1 = ELF1 (Homo sapiens, UniProt P32519 1-619); conditions: protein: recombinant; tags: N-terminal GST; dsDNA, one strand shown
# Sequence of ELF1 (P32519 whole entry): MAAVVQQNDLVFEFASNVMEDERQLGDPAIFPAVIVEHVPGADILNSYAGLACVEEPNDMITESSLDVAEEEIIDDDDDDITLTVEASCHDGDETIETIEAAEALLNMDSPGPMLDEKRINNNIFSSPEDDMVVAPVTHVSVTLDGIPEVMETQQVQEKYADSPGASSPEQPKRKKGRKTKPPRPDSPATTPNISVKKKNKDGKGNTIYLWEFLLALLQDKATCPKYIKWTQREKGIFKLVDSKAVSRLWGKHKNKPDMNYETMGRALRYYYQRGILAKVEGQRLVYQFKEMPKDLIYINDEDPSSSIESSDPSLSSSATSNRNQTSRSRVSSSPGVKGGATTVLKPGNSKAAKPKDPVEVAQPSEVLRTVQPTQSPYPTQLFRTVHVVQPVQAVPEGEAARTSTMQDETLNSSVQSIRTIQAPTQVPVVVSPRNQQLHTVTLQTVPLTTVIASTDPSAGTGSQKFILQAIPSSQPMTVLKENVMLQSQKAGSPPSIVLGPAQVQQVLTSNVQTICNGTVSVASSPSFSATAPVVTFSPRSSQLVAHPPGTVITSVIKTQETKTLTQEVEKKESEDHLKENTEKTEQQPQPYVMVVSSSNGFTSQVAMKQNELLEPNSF
# How it was run: as §1
# EHF = target: T5, EHF (Homo sapiens, UniProt Q9NZC4 1-300); conditions: protein: recombinant; tags: N-terminal GST; dsDNA, one strand shown
# T5 sequence: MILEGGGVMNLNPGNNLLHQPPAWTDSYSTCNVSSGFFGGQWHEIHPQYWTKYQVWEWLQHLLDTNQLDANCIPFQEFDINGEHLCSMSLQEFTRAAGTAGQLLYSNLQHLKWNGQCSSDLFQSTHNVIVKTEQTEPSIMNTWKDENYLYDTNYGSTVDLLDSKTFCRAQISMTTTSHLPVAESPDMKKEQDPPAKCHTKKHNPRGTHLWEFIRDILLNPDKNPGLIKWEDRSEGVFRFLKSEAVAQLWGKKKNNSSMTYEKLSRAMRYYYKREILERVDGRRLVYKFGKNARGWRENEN
# How it was run: as §1
# SPI1 = SPI1 (Homo sapiens, UniProt P17947 1-270); conditions: protein: recombinant; tags: N-terminal GST; dsDNA, one strand shown
# How it was run: as §1
# SPIB = SPIB (Homo sapiens, UniProt Q01892 1-262); conditions: protein: recombinant; tags: N-terminal GST; dsDNA, one strand shown
# Sequence of SPIB (Q01892 whole entry): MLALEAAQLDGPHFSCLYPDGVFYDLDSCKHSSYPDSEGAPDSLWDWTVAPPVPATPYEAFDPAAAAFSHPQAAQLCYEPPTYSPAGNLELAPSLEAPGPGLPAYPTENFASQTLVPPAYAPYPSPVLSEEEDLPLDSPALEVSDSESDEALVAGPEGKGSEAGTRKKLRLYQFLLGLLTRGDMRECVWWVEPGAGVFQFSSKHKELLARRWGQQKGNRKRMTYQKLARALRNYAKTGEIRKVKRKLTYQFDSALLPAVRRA
# How it was run: as §1
# ELK3 = target: T6, ELK3 (Homo sapiens, UniProt P41970 1-407); conditions: protein: recombinant; tags: N-terminal GST; dsDNA, one strand shown
# T6 sequence: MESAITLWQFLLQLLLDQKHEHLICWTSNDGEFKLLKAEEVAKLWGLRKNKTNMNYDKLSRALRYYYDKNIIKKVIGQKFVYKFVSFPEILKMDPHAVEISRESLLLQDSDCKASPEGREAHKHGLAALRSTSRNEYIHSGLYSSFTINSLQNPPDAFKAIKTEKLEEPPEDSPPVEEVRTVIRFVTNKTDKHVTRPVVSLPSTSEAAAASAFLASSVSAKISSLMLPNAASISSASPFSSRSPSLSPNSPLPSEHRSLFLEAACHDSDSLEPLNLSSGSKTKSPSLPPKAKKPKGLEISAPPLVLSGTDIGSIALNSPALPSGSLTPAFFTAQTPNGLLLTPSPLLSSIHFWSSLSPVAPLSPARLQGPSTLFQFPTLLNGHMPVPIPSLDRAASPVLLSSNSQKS
# How it was run: as §1
# FEV = target: T7, FEV (Homo sapiens, UniProt Q99581 1-238); conditions: protein: recombinant; tags: N-terminal GST; dsDNA, one strand shown
# T7 sequence: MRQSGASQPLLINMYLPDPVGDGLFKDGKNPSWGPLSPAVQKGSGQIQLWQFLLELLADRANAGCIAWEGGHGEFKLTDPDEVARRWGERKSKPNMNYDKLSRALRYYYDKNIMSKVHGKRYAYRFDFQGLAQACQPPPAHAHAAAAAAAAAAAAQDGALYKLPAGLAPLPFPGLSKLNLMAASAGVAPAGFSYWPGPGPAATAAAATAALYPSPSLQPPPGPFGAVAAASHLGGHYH
# How it was run: as §1
# ETV5 = ETV5 (Homo sapiens, UniProt P41161 1-510); conditions: protein: recombinant; tags: N-terminal GST; dsDNA, one strand shown
# Sequence of ETV5 (P41161 whole entry): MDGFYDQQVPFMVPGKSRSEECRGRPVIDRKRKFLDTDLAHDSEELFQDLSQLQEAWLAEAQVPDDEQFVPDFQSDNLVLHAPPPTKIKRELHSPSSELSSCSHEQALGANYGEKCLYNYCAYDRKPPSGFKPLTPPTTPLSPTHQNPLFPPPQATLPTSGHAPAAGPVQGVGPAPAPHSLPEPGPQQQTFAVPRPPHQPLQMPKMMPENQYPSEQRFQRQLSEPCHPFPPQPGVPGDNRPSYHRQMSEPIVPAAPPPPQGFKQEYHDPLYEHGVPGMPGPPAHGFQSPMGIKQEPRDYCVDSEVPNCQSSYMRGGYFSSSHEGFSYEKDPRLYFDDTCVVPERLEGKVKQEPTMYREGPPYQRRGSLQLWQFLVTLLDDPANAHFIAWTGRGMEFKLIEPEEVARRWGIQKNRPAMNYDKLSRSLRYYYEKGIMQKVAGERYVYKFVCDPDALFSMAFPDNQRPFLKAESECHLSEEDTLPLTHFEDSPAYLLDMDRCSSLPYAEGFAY
# How it was run: as §1
# HSF1 = HSF1 (Homo sapiens, UniProt Q00613 1-529); conditions: protein: recombinant; tags: N-terminal GST; chain copies: 3; dsDNA, one strand shown
# Sequence of HSF1 (Q00613 whole entry): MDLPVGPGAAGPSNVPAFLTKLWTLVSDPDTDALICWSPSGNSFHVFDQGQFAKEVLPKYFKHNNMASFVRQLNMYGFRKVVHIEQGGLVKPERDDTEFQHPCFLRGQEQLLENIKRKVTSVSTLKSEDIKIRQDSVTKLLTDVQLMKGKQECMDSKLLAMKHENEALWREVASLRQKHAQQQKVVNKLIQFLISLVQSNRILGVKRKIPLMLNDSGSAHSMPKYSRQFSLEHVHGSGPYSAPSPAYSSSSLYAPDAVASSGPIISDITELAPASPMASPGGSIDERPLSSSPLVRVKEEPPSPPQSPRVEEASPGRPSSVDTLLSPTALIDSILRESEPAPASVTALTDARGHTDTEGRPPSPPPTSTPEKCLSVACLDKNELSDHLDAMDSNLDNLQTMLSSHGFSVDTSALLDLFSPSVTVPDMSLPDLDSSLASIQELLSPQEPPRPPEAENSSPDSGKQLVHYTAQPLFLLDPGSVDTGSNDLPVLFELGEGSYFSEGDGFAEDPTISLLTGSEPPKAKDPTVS
# How it was run: as §1
# SPIC = target: T8, SPIC (Homo sapiens, UniProt Q8N5J4 1-248); conditions: protein: recombinant; tags: N-terminal GST; dsDNA, one strand shown
# T8 sequence: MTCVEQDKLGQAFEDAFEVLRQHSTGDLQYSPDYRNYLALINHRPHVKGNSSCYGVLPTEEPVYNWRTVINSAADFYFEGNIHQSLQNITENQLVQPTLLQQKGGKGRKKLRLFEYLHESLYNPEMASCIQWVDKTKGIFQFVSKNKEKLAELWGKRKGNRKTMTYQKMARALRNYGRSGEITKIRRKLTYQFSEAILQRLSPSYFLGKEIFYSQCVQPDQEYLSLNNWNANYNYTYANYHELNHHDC
# How it was run: as §1
# ELF4 = ELF4 (Homo sapiens, UniProt Q99607 1-663); conditions: protein: recombinant; tags: N-terminal GST; dsDNA, one strand shown
# Sequence of ELF4 (Q99607 whole entry): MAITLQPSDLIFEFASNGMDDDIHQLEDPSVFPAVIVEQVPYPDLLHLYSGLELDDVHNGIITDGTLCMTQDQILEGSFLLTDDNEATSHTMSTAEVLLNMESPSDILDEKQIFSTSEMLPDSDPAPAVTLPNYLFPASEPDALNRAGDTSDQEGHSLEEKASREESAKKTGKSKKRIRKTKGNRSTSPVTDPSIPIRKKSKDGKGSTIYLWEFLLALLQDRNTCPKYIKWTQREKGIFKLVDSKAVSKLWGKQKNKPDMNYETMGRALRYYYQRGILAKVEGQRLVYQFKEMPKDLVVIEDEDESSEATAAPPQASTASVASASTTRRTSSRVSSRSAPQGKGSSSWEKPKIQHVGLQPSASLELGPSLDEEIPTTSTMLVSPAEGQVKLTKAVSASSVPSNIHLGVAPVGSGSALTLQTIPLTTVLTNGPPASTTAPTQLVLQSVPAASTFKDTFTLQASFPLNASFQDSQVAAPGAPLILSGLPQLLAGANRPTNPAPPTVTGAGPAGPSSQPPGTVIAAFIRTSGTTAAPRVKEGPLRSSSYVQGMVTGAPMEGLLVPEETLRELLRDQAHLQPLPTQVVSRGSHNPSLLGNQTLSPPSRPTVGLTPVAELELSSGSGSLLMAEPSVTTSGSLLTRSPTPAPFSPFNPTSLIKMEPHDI
# How it was run: as §1
# ELK4 = target: T9, ELK4 (Homo sapiens, UniProt P28324-2 1-405); conditions: protein: recombinant; tags: N-terminal GST; dsDNA, one strand shown
# T9 sequence: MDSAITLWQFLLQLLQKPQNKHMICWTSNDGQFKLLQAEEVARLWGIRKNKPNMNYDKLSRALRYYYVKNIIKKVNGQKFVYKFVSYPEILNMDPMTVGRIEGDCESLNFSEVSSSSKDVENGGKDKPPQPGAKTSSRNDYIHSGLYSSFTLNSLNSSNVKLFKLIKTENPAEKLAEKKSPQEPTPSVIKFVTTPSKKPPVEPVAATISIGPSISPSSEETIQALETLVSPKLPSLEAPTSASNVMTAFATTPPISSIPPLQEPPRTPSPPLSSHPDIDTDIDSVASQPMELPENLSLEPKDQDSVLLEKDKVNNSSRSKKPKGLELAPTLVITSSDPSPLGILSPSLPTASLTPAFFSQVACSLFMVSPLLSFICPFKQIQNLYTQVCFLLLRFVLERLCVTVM
# How it was run: as §1
# ETV2 = target: T10, ETV2 (Homo sapiens, UniProt O00321 1-342); conditions: protein: recombinant; tags: N-terminal GST; dsDNA, one strand shown
# T10 sequence: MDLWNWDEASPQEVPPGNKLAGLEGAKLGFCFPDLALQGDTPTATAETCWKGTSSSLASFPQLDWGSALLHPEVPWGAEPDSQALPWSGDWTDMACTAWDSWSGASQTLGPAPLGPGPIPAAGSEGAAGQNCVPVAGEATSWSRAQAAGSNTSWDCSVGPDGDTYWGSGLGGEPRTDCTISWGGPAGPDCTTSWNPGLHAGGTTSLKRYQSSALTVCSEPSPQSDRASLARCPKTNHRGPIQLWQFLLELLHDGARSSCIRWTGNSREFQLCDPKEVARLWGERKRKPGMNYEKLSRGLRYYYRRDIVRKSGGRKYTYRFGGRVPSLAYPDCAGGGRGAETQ
# How it was run: as §1
# ELF3 = target: T11, ELF3 (Homo sapiens, UniProt P78545 1-371); conditions: protein: recombinant; tags: N-terminal GST; dsDNA, one strand shown
# T11 sequence: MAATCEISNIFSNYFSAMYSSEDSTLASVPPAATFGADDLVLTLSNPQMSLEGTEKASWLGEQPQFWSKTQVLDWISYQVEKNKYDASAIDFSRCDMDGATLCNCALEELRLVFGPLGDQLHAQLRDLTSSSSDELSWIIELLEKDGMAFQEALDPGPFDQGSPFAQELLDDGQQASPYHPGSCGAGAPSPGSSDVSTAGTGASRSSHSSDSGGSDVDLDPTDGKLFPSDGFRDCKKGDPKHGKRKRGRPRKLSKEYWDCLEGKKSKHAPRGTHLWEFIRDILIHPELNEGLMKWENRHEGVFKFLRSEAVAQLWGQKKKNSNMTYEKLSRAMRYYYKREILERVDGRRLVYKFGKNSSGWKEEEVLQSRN
# How it was run: as §1
# CRX = CRX (Homo sapiens, UniProt O43186 1-299); conditions: protein: recombinant; tags: N-terminal GST; dsDNA, one strand shown
# Sequence of CRX (O43186 whole entry): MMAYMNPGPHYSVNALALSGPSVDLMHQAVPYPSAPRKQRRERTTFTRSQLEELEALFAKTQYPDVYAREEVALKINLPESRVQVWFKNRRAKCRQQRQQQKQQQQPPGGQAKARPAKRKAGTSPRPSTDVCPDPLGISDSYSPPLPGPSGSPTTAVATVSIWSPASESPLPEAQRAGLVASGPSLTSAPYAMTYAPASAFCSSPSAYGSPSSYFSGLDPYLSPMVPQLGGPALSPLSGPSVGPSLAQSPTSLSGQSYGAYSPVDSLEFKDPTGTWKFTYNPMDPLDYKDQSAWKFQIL
# How it was run: as §1
# ETV1 = ETV1 (Homo sapiens, UniProt P50549 1-477); conditions: protein: recombinant; tags: N-terminal GST; dsDNA, one strand shown
# Sequence of ETV1 (P50549 whole entry): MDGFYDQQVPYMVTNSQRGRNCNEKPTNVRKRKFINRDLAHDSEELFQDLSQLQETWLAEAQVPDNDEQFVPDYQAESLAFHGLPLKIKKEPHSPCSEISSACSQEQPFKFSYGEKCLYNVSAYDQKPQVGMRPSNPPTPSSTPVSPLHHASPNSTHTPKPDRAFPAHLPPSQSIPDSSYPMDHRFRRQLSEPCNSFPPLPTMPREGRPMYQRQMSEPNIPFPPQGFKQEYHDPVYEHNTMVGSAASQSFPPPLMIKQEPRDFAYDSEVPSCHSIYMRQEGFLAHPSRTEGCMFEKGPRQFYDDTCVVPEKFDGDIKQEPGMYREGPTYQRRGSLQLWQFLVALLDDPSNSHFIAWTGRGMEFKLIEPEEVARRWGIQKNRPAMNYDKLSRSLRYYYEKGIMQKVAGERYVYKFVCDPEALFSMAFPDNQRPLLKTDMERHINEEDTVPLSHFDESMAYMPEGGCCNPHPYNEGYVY
# How it was run: as §1
sequence,measurement,setting,value
TCACGT,binding signal,FLI1,"1.28 fold enrichment (6-mer frequency, TF over GST control)"
same,binding signal,ELK1,"1.3 fold enrichment (6-mer frequency, TF over GST control)"
same,binding signal,GABPA,"1.31 fold enrichment (6-mer frequency, TF over GST control)"
same,binding signal,ERG,"1.29 fold enrichment (6-mer frequency, TF over GST control)"
same,binding signal,ELF1,"1.17 fold enrichment (6-mer frequency, TF over GST control)"
same,binding signal,EHF,"1.14 fold enrichment (6-mer frequency, TF over GST control)"
same,binding signal,SPI1,"1.24 fold enrichment (6-mer frequency, TF over GST control)"
same,binding signal,SPIB,"1.18 fold enrichment (6-mer frequency, TF over GST control)"
same,binding signal,ELK3,"1.16 fold enrichment (6-mer frequency, TF over GST control)"
same,binding signal,FEV,"1.19 fold enrichment (6-mer frequency, TF over GST control)"
same,binding signal,ETV5,"1.24 fold enrichment (6-mer frequency, TF over GST control)"
same,binding signal,HSF1,"1.13 fold enrichment (6-mer frequency, TF over GST control)"
same,binding signal,SPIC,"1.19 fold enrichment (6-mer frequency, TF over GST control)"
same,binding signal,ELF4,"1.23 fold enrichment (6-mer frequency, TF over GST control)"
same,binding signal,ELK4,"1.27 fold enrichment (6-mer frequency, TF over GST control)"
same,binding signal,ETV2,"1.02 fold enrichment (6-mer frequency, TF over GST control)"
same,binding signal,ELF3,"1.01 fold enrichment (6-mer frequency, TF over GST control)"
same,binding signal,CRX,"1.15 fold enrichment (6-mer frequency, TF over GST control)"
same,binding signal,ETV1,"1.26 fold enrichment (6-mer frequency, TF over GST control)"
